Bioassay records deposited in PubChem BioAssay by National Center for Advancing Translational Sciences (NCATS).
Sm TGR block – inhibitors of Schistosoma mansoni thioredoxin glutathione reductase; purified TGR, DTNB reduction, TNB absorbance 405 nm; Potency, µM (highest dose often 114 µM), for the others: at the highest dose activity change, negative = inhibition, actives largely listed as inhibitors; actives 3% (n = 360,000); AID 485364; also: nearly all actives have a fitted effect of over 60% in size
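Kinetic colorimetric format: TGR-catalysed, NADPH-driven DTNB reduction monitored via TNB absorbance. Enzyme dispensed at 20 nM; compound exposure 15 min at room temperature before reaction start.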
AmpC detergent – AmpC beta-lactamase inhibition with detergent present | P00811 | actives 0.041% (n = 370,000) | Potency, µM (series often up to 114 µM), for inactives: at the top dose activity change, negative = inhibition, hits mostly inhibitors | AmpC hydrolysis of nitrocefin, absorbance 480 nm, 0.01% Triton;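 also: 0% = no-compound wells and -100% = no-enzyme wells; nearly all actives have a fitted effect of over 25% in size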
Target sequence (P00811 whole entry, looked up): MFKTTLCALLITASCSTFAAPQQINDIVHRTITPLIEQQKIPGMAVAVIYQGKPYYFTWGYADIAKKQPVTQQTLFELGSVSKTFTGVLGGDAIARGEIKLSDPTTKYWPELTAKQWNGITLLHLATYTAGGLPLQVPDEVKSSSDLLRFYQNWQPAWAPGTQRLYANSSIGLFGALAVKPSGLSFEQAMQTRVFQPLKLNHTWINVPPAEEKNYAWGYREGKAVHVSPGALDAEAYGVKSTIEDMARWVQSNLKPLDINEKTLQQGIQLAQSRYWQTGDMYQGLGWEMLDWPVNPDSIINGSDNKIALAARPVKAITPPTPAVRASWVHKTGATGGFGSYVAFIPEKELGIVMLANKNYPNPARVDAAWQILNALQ
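20 mM phosphate pH 7.0 + 0.01% (detergent screen) or 0.0001% Triton X-100; 5.3 nM AmpC reagent; cpd preinc 15 min RT; nitrocefin (800 uM stock) to start; A480 q20 s × 4 min; Activity was normalised to no-enzyme and no-compound control wells.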
RE007 growth inh – less growth of the S. pombe RE007 Vpr strain; S. pombe RE007 Vpr strain, BacTiter-Glo ATP luminescence, 24 h; Potency, µM (series often up to 92.2 µM), for inactives: at the top dose activity change, negative = less growth, usual class: inhibitors; actives 0.21% (n = 360,000); active = well fitted falling curve with a large enough effect; inconclusive = small, poorly fitted or top-dose-only effect; inactive = no such curve, though single readings can be large or run the other way; also: nearly all actives have a fitted effect of over 50% in size
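Fission yeast RE007 carrying one integrated HIV-1 vpr copy, seeded at OD 0.01 in PMG+AL medium with 23 nL pinned compound. Grown 24 h at 30 degrees; viability read by BacTiter-Glo luminescence after 5 min.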
AMA1-RON2 inh – disrupts binding of P. falciparum AMA1 to RON2 | AlphaScreen AMA1-biotinylated RON2 peptide binding | actives 0.2% (n = 360,000) | Potency, µM (doses to about 58.2 µM), without a hit: at the top dose activity change, negative = inhibition, usual class: inhibitors;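 also: 0% = vehicle wells and -100% = peptide control; nearly all actives have a fitted effect of over 45% in size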
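AMA1 (3D7) with his tag at 25 nM final met compounds first, then biotinylated RON2 peptide at 25 nM; detection used donor plus acceptor beads, 10 µg/mL apiece, read by AlphaScreen after 30 min at room temperature.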
AmpC no deterg – AmpC beta-lactamase inhibition without detergent; Potency, µM (series often up to 57.1 µM), for the others: at the top dose activity change, negative = inhibition, usual class: inhibitors; actives 0.52% (n = 330,000); P00811; AmpC nitrocefin hydrolysis, absorbance 480 nm, 0.0001% Triton; AID 485341;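 also: plate controls were no compound for no effect and no enzyme for full effect; nearly all actives have a fitted effect of over 20% in size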
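AmpC (5.3 nM in the dispensed reagent) in 20 mM phosphate pH 7.0 with 0.01% (detergent screen) or 0.0001% Triton X-100 was preincubated with compounds for 15 min at room temperature. Nitrocefin was then added from an 800 uM solution, and hydrolysis was followed at 480 nm.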
Active calls of the source: *; [ ] = remark or other dose. Shown are actives, neighbours in structure and some others; about 3.2% of the full set was active somewhere. Unless noted, calls follow the shape of the dose curve; as a rule, active = well fitted curve in the direction sought with a large enough effect; inconclusive = small, poorly fitted or top-dose-only effect, or another doubt; inactive = no such curve, though single readings can be large; an effect the other way counts as inactive or inconclusive. Unless noted, % is scaled to controls: 0 for no effect and ±100 for the full control effect; potency is read from the fitted curve at half-maximal effect.

O=C1CC(N2CCSCC2)C(=O)N1c1cccc(Cl)c1 (stereo unspecified) was read as Sm TGR block 28µM*, AmpC detergent 4%, RE007 growth inh inconclusive, AMA1-RON2 inh 0% and AmpC no deterg -8%.
For CCCN1CCC(NC(=O)Nc2ccc([N+](=O)[O-])cc2)CC1 the results were Sm TGR block 2%, AmpC detergent -2%, RE007 growth inh 5%, AMA1-RON2 inh 0% and AmpC no deterg -27%.
`CCC(C)N1CC23C=CC(O2)C(C(=O)OC)C3C1=O` (stereo unspecified) gave Sm TGR block -31%, AmpC detergent 2%, RE007 growth inh -2%, AMA1-RON2 inh -2% and AmpC no deterg 22µM*.
For CSc1ccccc1OCc1cc(C(=O)N2CCN(c3ncccn3)CC2)no1 the results were Sm TGR block 40µM*, AmpC detergent -1%, RE007 growth inh -1%, AMA1-RON2 inh 0% and AmpC no deterg -38%.
`COC(=O)c1ccccc1NC(=O)CN(CCc1ccccc1)S(C)(=O)=O` gave Sm TGR block 0%, AmpC detergent -2%, RE007 growth inh 13% and AMA1-RON2 inh -6%.
For CCC(=O)Nc1ccc2nc(SCc3ccc(C)cc3)sc2c1 the results were Sm TGR block 8% and AmpC detergent 14%.
`CSc1cccc(NC(=S)N2CCC(N(C)C3CCCCCC3)CC2)c1` gave Sm TGR block 50µM*, AmpC detergent 1%, RE007 growth inh -5%, AMA1-RON2 inh -4% and AmpC no deterg -6%.
For Cc1cccc(N2C(=O)CC(N3CCN(c4cccc(C(F)(F)F)c4)CC3)C2=O)c1 (stereo unspecified) the results were Sm TGR block inconclusive, AmpC detergent -3%, RE007 growth inh -13%, AMA1-RON2 inh -5% and AmpC no deterg 52%.
Screening N#Cc1nc(-c2ccc(COc3ccccc3)o2)oc1NCc1cccnc1 returned Sm TGR block 0% and AmpC detergent 15%.
`O=C(Nc1nc(-c2cc3ccccc3o2)cs1)c1ccc(S(=O)(=O)N2CCCC2)cc1` gave Sm TGR block -5%, AmpC detergent -7%, RE007 growth inh 8%, AMA1-RON2 inh 15% and AmpC no deterg 18µM*.
`Cc1ccc(NC(=O)/C(=C\c2ccco2)NC(=O)c2ccco2)cc1` gave Sm TGR block 45µM*, AmpC detergent -2%, RE007 growth inh -7%, AMA1-RON2 inh -3% and AmpC no deterg 30%.
For CSc1ncc2c(n1)-c1ccccc1N(Cc1ccc(F)cc1)S2(=O)=O the results were Sm TGR block 5% and AmpC detergent 9%.
O=C(Nc1ccccc1O)c1cc(S(=O)(=O)N2CCCC2)ccc1Cl was read as Sm TGR block -4% and AmpC detergent -2%.
`COc1ccc(/C=N/c2oc(C)c(C)c2C#N)c(OC)c1` gave Sm TGR block 50µM*, AmpC detergent 7%, RE007 growth inh 7%, AMA1-RON2 inh 14% and AmpC no deterg -11%.
`O=C(c1ccc2c3c(cccc13)CC2)C1CCCN(Cc2ccncc2)C1` (stereo unspecified) gave Sm TGR block -19%, AmpC detergent 6%, RE007 growth inh -6%, AMA1-RON2 inh -11% and AmpC no deterg 114%.
Cc1ccc(C(=O)/C=C/C(=O)O)cc1 was read as Sm TGR block 2.5µM*, AmpC detergent -3%, RE007 growth inh -18%, AMA1-RON2 inh 21% and AmpC no deterg -26%.
Screening Cc1cc2oc(=O)cc(-c3ccccc3)c2c(C)c1-c1ccc(O)cc1 returned RE007 growth inh 8%, AMA1-RON2 inh -2% and AmpC no deterg -17%.
For Cn1c(N)c(C(=O)CCl)c(=O)n(C)c1=O the results were Sm TGR block 25µM*, AmpC detergent -1%, RE007 growth inh -15%, AMA1-RON2 inh 6% and AmpC no deterg -17%.
Screening O=S(=O)(CCc1ccncc1)Cc1ccc2c3c(cccc13)CC2 returned Sm TGR block 40µM*, AmpC detergent 8%, RE007 growth inh 1%, AMA1-RON2 inh 16% and AmpC no deterg -4%.
`O=C1CCCc2c1cc(C(=O)NCc1ccco1)c(=O)n2-c1ccccc1` gave Sm TGR block -9%, AmpC detergent inconclusive, RE007 growth inh 20%, AMA1-RON2 inh -14% and AmpC no deterg -13%.
O=C(NC(=S)Nc1ccc(N2CCCCC2)cc1)c1ccco1 was read as Sm TGR block 16µM*, AmpC detergent inconclusive, RE007 growth inh -7%, AMA1-RON2 inh -20% and AmpC no deterg -13%.
CCOc1ccccc1CNC(=O)c1cnc2sc(N3CCCC3)nn2c1=O was read as Sm TGR block -8% and AmpC detergent -5%.
CCCCc1ccc(NC(=O)Cn2cnc3c2c(=O)n(C)c(=O)n3C)cc1 was read as Sm TGR block -7% and AmpC detergent 5%.
CC(C)c1ccc(S(=O)(=O)N2CCN(Cc3cccc(F)c3)CC2)cc1 was read as Sm TGR block inconclusive and AmpC detergent 10%.
For O=C1CC(SCc2nc3ccccc3[nH]2)C(=O)N1c1cccc(Cl)c1 (stereo unspecified) the results were Sm TGR block inconclusive, AmpC detergent inconclusive, RE007 growth inh 28µM*, AMA1-RON2 inh 71% and AmpC no deterg -47%.
Cc1ccc(-c2nc(CS(=O)CC(=O)NCc3ccc(Cl)cc3)c(C)o2)cc1 (stereo unspecified) was read as Sm TGR block inconclusive, AmpC detergent -16%, RE007 growth inh -7%, AMA1-RON2 inh 0% and AmpC no deterg 42%.
Screening COc1ccc(OC)c(NC(=O)c2c(NCc3ccc(C)o3)sc3c2CCCCC3)c1 returned Sm TGR block 3.5µM* and AmpC detergent 2%.
For O=C1C2=C(CCCC2)C(=O)N1c1cccc(OCCBr)c1 the results were Sm TGR block 45µM*, AmpC detergent 3%, RE007 growth inh inconclusive, AMA1-RON2 inh -2% and AmpC no deterg -10%.
Cc1ccc(NC(=S)NC(=O)C2CCCC2)cc1C was read as Sm TGR block inconclusive, AmpC detergent 0%, RE007 growth inh inconclusive, AMA1-RON2 inh 39% and AmpC no deterg 3.2µM*.
O=C(NCCc1ccccc1)c1cc(-c2ccc(Cl)cc2)on1 was read as Sm TGR block 0% and AmpC detergent 23%.
